HIF activator: HIF pathway transcriptional activators, primary screen, cell-based, U2OS HRE-luciferase, luminescence; U2OS HRE-luciferase reporter; normalized: DMSO 0%, desferrioxamine 100%; activation, % at 7.5 µM (by protocol); 0.32% of 300,000 active; AID 1910, 2009;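 active = mean activation of at least 10% of the iron chelator positive control signal, with at least half of replicates also reaching 10%; inconclusive = mean and replicate majority disagree about reaching 10%; inactive = mean and most replicates under 10%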
ALR inh: inhibitors of human ALR sulfhydryl oxidase, primary screen, biochemical, H2O2 detection, HRP-luminol luminescence, single point | inhibition, % (test concentration not listed) | AID 485317, 2010 | purified ALR, DTT oxidation | 3.8% of 290,000 active | FAD-linked sulfhydryl oxidase ALR (Homo sapiens), P55789;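 active = mean replicate inhibition above about 79%, with every replicate also reaching it, limit read from the data; inconclusive = only one of the two criteria met; inactive = mean below limit and not every replicate reaching it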
Target sequence (P55789 whole entry, looked up): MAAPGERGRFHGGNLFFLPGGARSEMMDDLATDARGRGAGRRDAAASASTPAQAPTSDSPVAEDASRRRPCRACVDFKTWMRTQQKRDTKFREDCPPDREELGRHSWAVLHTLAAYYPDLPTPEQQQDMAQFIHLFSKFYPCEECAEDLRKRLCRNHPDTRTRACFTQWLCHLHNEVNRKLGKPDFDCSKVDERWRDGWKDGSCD
SUMO Mot1 rescue: yeast Mot1-301 growth rescue at high temperature, primary screen, SUMOylation pathway inhibitor project, S. cerevisiae, ATP luminescence, 38.5C; growth rescue, % at 18.8 µM; AID 2716, 2010; 1% of 320,000 active; S. cerevisiae Mot1-301 growth rescue; percent above DMSO median, 100 means doubled;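 active = every valid replicate shows activation above 250% relative to neutral control wells; inactive = the rest, any valid replicate at or below 250%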;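 note: OY570 slx delta 5 strain wells were the positive control but not used for scaling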
AI-2 QS modul: Vibrio harveyi AI-2 quorum sensing modulators, primary screen, JMH597 strain, luminescence/OD600 ratio; activity change, % at 7.5 µM; 0.4% of 300,000 active; Vibrio harveyi JMH597 AI-2 luminescence/OD600 ratio, 9 h; active compounds read low; strain lacks LuxN and CqsS sensors; 0 = neutral-control median; in the data active = activity change below about -75%, passing the limit was not always enough; inconclusive = no clear call, values can overlap the other calls;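 note: luminescence divided by OD600 gain over 9 h not by final OD600 alone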
Starred values were filed as active, the others as inactive; u = inconclusive; x = no result given. Rows were chosen to be rich in hits. Some 4.8% of all compounds tested hit in one or more screens of this group.

SMILES | HIF activator | ALR inh | SUMO Mot1 rescue | AI-2 QS modul
COc1cc(/C=C2\SC(=S)N(NC(=O)c3cccc(O)c3)C2=O)ccc1O | -0.9 | 95.5* | 0.5 | -3.4
CCN(CC)CCn1c2c(c(SCC(=O)Nc3cc(C)cc(C)c3)nc1=O)CCC2 | 0.0 | 2.7 | -6.2 | 9.7
CC(C)(CO)N=Cc1c(O)[nH]c2ccccc12 | -0.1 | 99.8* | 74.5 | 9.7
Cc1ccc(S(=O)(=O)NNc2ccccc2)c(C)c1 | x | 100.1* | 93.8 | x
CC(C)c1ccc(OCC(=O)NCc2ccco2)cc1 | -1.4 | -1.9 | 7.0 | -45.8
COc1ccc(Br)cc1S(=O)(=O)NCc1ccccn1 | -0.9 | -17.2 | -22.7 | -4.0
COc1cc(/C=N/Nc2nc3ccccc3[nH]2)cc(OC)c1O | 2.2 | 99.4* | 14.6 | -2.2
O=C(Cc1ccc(Cl)cc1)NNC(=S)NC(=O)c1cccnc1 | 0.3 | 56.5 | -11.9 | -87.6*
COc1ccc(Cl)cc1NC(=O)CSc1sc2c(O)cc(=O)[nH]c2c1C#N | -0.3 | 98.6* | 19.5 | -9.5
Cc1cccc(N2CCN(CC(=O)N(C)Cc3ccccc3)CC2C)c1 (stereo unspecified) | 0.0 | 98.4* | -6.9 | 5.0
CC(C)N1CCN(C(=O)c2ccc(OC3CCN(CCc4ccccc4)CC3)cc2)CC1 | 0.3 | -13.3 | -17.3 | -3.0
Cc1ccc(NS(=O)(=O)c2ccc(C(=O)NNC(=O)c3ccccc3O)cc2)cc1 | 0.0 | 18.3 | -5.9 | 58.8
CSCCC(NC(=O)c1cccc(C)c1)C(=O)NNC(=O)c1cccs1 (stereo unspecified) | x | 0.9 | -15.8 | x
CCn1c2ccccc2c2cc(NC(=O)c3ccccc3-c3ccccc3C(=O)O)ccc21 | -0.5 | 97.6* | -6.1 | 24.9
O=C(CN1C(=O)/C(=C2/SC(=S)N(CCS(=O)(=O)O)C2=O)c2ccccc21)Nc1cccc(Br)c1 | x | -4.5 | 0.1 | x
Cc1cc(NS(=O)(=O)c2ccc(Nc3nc(-c4ccc(O)cc4)cs3)cc2)no1 | 0.2 | 100.3* | 21.2 | 19.3
CCOC(=O)c1ccc2c(c1)n(CC)c(/C=C/N(C)c1ccccc1)[n+]2CC | 0.3 | 1.2 | 0.5 | 6.3
COc1ccc(S(=O)(=O)Nc2ccc3c(c2)CC(=O)N([C@@H](C)CO)C[C@H](C)[C@@H](CN(C)S(=O)(=O)c2ccc(F)cc2)O3)cc1 | x | -3.0 | -5.5 | x
CCOC(=O)/C=C/C(=O)Nc1nccs1 | -1.1 | 17.3 | -10.5 | -90.5*
COc1ccccc1-c1cn[nH]c1-c1ccc(OCC(=O)NN)cc1O | 1.4 | 95.1* | -6.3 | -6.7
COc1ccc(S(=O)(=O)Nc2cc(Sc3ncn[nH]3)c(O)cc2C)cc1 | x | 98.3* | -1.8 | x
Oc1ccccc1-c1cc(-c2ccccc2Cl)[nH]n1 | -0.2 | 89.0* | 26.8 | 9.2
COc1ccc2c(c1)CC(C)C/C2=N\NC(=O)c1ccco1 (stereo unspecified) | 2.0 | -2.8 | 135.9 | 6.1
CC1=N/C(=C\c2ccc([N+](=O)[O-])cc2)C(=O)N1c1ccc(F)cc1F | -0.9 | -7.4 | -10.2 | 47.2
CC(=O)c1cccc(NC(=S)NCc2ccccc2)c1 | -0.4 | 2.3 | 0.9 | 18.8
SMILES | HIF activator | ALR inh | SUMO Mot1 rescue | AI-2 QS modul
CS(=O)(=O)c1ccc(N2CCN(c3ccccn3)CC2)c([N+](=O)[O-])c1 | -0.2 | -3.3 | -1.4 | 24.7
Cc1cc(N2CCOCC2)c2c(N)c(C)cc(C)c2n1 | x | 99.2* | 198.5 | x
COc1ccc(/C(C)=N/Nc2nncc3ccccc23)cc1 | 3.8 | -5.9 | 6.6 | 14.0
COc1cccc(OC)c1OCCCN1CCC(Cc2ccccc2)CC1 | 0.0 | -53.8 | 2.3 | 12.5
N#Cc1c(-c2cccs2)nc(SCC(=O)c2cccs2)[nH]c1=O | 0.9 | 97.8* | 5.2 | 18.8
O=[N+]([O-])c1ccc2c(c1)nc(CO)n2Cc1ccccc1 | -1.3 | 2.6 | -14.9 | 21.5
CCc1ccc(-c2nc(CS(=O)CC(=O)NCCc3ccccc3)c(C)o2)cc1 (stereo unspecified) | -0.9 | 99.2* | -13.7 | 38.5
COc1ccccc1N1CN(S(=O)(=O)c2ccc(C)cc2)c2nc3ccccc3nc21 | x | x | -21.6 | x

Source: PubChem BioAssay
